Assay outcomes deposited in PubChem BioAssay by several laboratories.
The list is not random: actives were taken first. Their share in the collection is about 3.6%.
HSP90 refold inh = HSP90 inhibitors, primary screen, cell lysate, luminescence | inhibition, % at 5.6 µM | hit rate 0.91% among 290,000 | Heat shock protein HSP 90 (rabbit reticulocyte lysate; luciferase refolding) | Rabbit reticulocyte lysate, luciferase refolding luminescence, 3 h;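 active = inhibition above the screen-wide mean plus 3 SD, computed separately per campaign, cut at about 16% in these data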;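 note: 0% = DMSO wells and 100% = 60 µM geldanamycin wells; inhibitors lower the luminescence because luciferase stays unfolded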
KKLEB cytotox = cytotoxicity in KKLEB CF airway cells, primary screen, cytotoxicity control for CF NF-kB inhibitor project, cell-based, uHTS, fluorescence assay plates; AID 602141, 2011; hit rate 0.36% among 360,000; activity change (cytotoxicity), % at 5 µM; KKLEB CF airway cells viability, ATPlite luminescence, overnight; active compounds read low; cells stimulated with P. aeruginosa culture filtrate;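 active = corrected activity change at or below -50% at 5 µM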
Peg3 promoter = Peg3 promoter-driven luciferase inhibitors, primary screen, cell-based, HeLa, luciferase luminescence; inhibition, % at 20 µM; HeLa PEG-Prom luciferase reporter, overnight; hit rate 1.7% among 360,000;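 active = inhibition of at least 50% at 20 µM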
LGR2 antag = inhibitors of bursicon-induced LGR2 CRE-luciferase signal, primary screen, cell-based, HEK293, CRE-luciferase reporter, bursicon stimulation; hit rate 0.35% among 380,000; bursicon-stimulated, 4 h; AID 720647, 2013; inhibition, % at 9.99 µM;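 active = drop in luminescence signal, shown as inhibition above about 50% in the replicate tests, limit read from the data, passing the limit was not always enough; inconclusive = probably only some replicates passing the limit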;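 note: agonist challenge used bursicon conditioned medium at about half maximal strength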
CF NFkB block = inhibitors of PAF-induced NF-kB signaling, primary screen, cell-based, GFP fluorescence, uHTS; KKLEB NF-kB-GFP reporter, GFP fluorescence overnight; inhibition, % at 5 µM; hit rate 0.86% among 360,000; AID 588850, 2011;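 active = at least 50% inhibition at 5 µM, scaled per plate between neutral and stimulator controls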;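 note: PAF is a Pseudomonas aeruginosa culture filtrate used as stimulus; plate controls were PAF-stimulated DMSO wells for no effect and unstimulated DMSO wells for full effect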
Mdm2-MdmX inh = inhibitors of human Mdm2-MdmX association, primary screen, cell-based, luminescence, split luciferase, SaOS-2, uHTS; SaOS-2 split-luciferase Mdm2/MdmX complementation; Protein Mdm4 (Homo sapiens) + E3 ubiquitin-protein ligase Mdm2 (Homo sapiens), …; hit rate 3% among 330,000; inhibition, % at 8 µM; AID 485346, 2010;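 active = inhibition of at least 50% at 8 µM in the primary screen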
Target sequence (O15151 whole entry, looked up): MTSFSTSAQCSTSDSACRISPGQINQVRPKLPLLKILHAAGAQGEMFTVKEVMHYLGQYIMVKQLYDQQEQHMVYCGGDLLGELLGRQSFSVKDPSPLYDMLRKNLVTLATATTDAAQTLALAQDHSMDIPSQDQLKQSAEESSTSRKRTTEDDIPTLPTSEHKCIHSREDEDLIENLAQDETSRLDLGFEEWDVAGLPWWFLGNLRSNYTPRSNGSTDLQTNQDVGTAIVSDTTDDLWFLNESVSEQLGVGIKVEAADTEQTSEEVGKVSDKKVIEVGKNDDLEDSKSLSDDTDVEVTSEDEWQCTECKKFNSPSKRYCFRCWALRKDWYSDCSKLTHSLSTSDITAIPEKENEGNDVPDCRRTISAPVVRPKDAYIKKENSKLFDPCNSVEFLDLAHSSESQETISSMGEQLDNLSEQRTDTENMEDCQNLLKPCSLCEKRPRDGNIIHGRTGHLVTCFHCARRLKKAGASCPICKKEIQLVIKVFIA
Target sequence (Q00987 whole entry, looked up): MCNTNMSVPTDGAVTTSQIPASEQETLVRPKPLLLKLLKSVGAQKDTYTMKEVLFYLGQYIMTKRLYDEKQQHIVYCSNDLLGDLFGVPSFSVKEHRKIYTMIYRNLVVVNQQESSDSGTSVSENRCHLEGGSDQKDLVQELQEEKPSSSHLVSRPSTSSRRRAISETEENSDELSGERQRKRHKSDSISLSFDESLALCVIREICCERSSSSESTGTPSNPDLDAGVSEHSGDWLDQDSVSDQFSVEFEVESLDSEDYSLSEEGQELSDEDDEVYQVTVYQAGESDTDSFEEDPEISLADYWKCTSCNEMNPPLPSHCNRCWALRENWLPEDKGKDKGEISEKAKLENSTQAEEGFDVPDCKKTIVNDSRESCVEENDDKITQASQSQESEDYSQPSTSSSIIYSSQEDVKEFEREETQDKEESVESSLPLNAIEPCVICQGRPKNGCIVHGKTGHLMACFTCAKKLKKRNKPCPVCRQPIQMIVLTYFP
Mdm2-MdmX conf = Mdm2-MdmX complex disruptors, retested hits, confirmation, luminescence, single concentration | hit rate 55% among 10,000 | inhibition, % at 8 µM | shares compounds with Mdm2-MdmX inh | Mdm2-MdmX binding, luminescent assay; in the data active = inhibition above about 40%
FLuc counter = full-length luciferase signal inhibition, confirmation, counter-screen for Mdm2/MdmX interaction inhibitor project, cell-based, single concentration, SaOS-2. shares compounds with Mdm2-MdmX inh. SaOS-2 full-length luciferase counterscreen, luminescence. inhibition, % at 8 µM. hit rate 77% among 6,200. AID 504607, 2011;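 active = mean inhibition at 8 µM reaching about 37%, which flags the compound as non-specific, limit read from the data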;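 note: p53-null SaOS-2 cells with luciferase driven by a doxycycline-inducible promoter; compound on cells about two nights before reading with doxycycline added after day one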
* hit, by the source's call; u = inconclusive; x = not tested or not shown.

SMILES | HSP90 refold inh | KKLEB cytotox | Peg3 promoter | LGR2 antag | CF NFkB block | Mdm2-MdmX inh | Mdm2-MdmX conf | others
CCCCn1c(N)c(-c2nc3ccccc3o2)c2c([N+](=O)[O-])nn(C)c(=O)c21 | -0.3 | -10.3 | 4.5 | 8.8 | -14.5 | -10.9 | x
CC(C)NC(=O)Nc1ccc2c(c1)CC(=O)N([C@H](C)CO)C[C@@H](C)[C@@H](CN(C)C)O2 | x | x | x | -2.3 | x | x | x
FC(F)Sc1ccc(NC(=S)NC2CCCC2)cc1 | -4.8 | -6.1 | -220.3 | -93.6 | 3.3 | -48.4 | x
Cc1nnc(-c2ccccc2)c(=O)n1/N=C/c1c(O)ccc2ccccc12 | -5.2 | 4.6 | 38.3 | x | -12.9 | 53.6* | 57.1* | FLuc counter=30.7
C[C@H]1CN([C@@H](C)CO)C(=O)c2c(c3ccccc3n2C)-c2ccccc2CO[C@H]1CN(C)C(=O)c1ccc(F)cc1 | x | x | x | -6.0 | x | x | x
C[C@]12c3[nH]c4ccc(Cl)cc4c3CCN1C(=O)[C@@H](CC(=O)NCC13CC4CC(CC(C4)C1)C3)C[C@@H]2C(=O)N1CCOCC1 | x | -0.3 | 26.8 | -2.2 | 20.1 | 66.0* | 21.8
COc1cc(-c2ccc(Nc3ccccc3C(=O)O)c(OC)c2)ccc1Nc1ccccc1C(=O)O | -0.7 | 5.0 | 15.7 | 15.3 | 12.0 | 81.0* | 31.9
O=C(Nc1cccnc1Cl)c1cc(-c2ccc(Cl)cc2)on1 | -4.0 | -23.4 | -31.6 | -2.5 | 26.9 | 54.2* | -1.8
O=Cc1cc2ccccc2nc1SCc1ccc(Cl)cc1 | 2.7 | -11.2 | 23.8 | x | 47.4 | 80.5* | 58.7* | FLuc counter=84.2*
COc1ccc(CC(N)c2csc(NC(=O)c3ccc(F)cc3)n2)cc1 (stereo not drawn) | x | -20.2 | 30.1 | 12.7 | 3.6 | x | x
O=C(Nc1ccc(F)cc1)Nc1sccc1-c1nc2ccccc2s1 | 7.3 | 3.9 | -2.0 | x | 9.7 | 68.2* | 35.5 | FLuc counter=68.6*
Cc1cc2c(cc1C)-c1nnc(-c3ccc4ccccc4n3)n1C(C)(C)C2 | -2.5 | x | x | x | x | 69.8* | -0.8
Cc1cc(O)c(C(=O)/C=C/c2cccc([N+](=O)[O-])c2)c(=O)o1 | 0.7 | -15.5 | -0.6 | x | 15.0 | 12.8 | x
COc1ccccc1C(=O)N/N=C/c1ccc2c(c1)OCO2 | 0.3 | -1.3 | -262.4 | -36.0 | -11.4 | -21.0 | x
CSc1ccc(CN(C)C(=O)COc2ccc(C(=O)c3ccccc3)cc2)cc1 | 3.9 | -2.7 | -23.4 | 2.2 | 7.5 | 65.4* | 59.4* | FLuc counter=96.4*
CN1OC[C@@H]2CN[C@H](c3ccc(-c4ccc(C#N)cc4)cc3)C[C@@H]21 | x | -0.5 | -248.2 | -28.7 | -37.8 | x | x
C[C@H]1CN([C@@H](C)CO)C(=O)Cc2cc(NS(=O)(=O)c3cccs3)ccc2O[C@H]1CN(C)Cc1ccc2c(c1)OCO2 | x | x | x | -12.8 | x | x | x
Cc1ccc(NC(=O)Cn2nnc(C(=O)NCCc3ccccc3)c2N)cc1Cl | -4.5 | -7.3 | 5.6 | 7.5 | 2.1 | 53.4* | 46.5* | FLuc counter=29.3
COc1ccc(S(=O)(=O)N[C@@H]2C=C[C@@H](CC(=O)NCCc3ccncc3)O[C@H]2CO)cc1 | x | x | x | -0.3 | x | x | x
CCOc1ccc(Br)cc1C1C(C(=O)OC)=C(N)Oc2cc(N(C)C)ccc21 (stereo not drawn) | -6.9 | -5.4 | -19.2 | x | 11.9 | 80.2* | 54.7* | FLuc counter=55.2*
Cc1ccc(N2C(=NC(=O)c3ccccc3)SC3CS(=O)(=O)CC32)cc1 (stereo not drawn) | 0.3 | 1.4 | 15.1 | -7.9 | 11.2 | 13.6 | x
C[C@H](CO)N1C[C@H](C)[C@@H](CN(C)C(=O)Nc2cccc3ccccc23)Oc2ccc(NS(C)(=O)=O)cc2C1=O | x | x | x | -12.1 | x | x | x
Cc1cc(C)cc(-c2nnc(SCC(=O)c3c(N)n(C4CC4)c(=O)[nH]c3=O)o2)c1 | x | -6.5 | -2.9 | -12.7 | 24.1 | 54.4* | 14.2
Cc1ccc(NC(=O)/C(C#N)=C/c2cn(CC(=O)NCc3ccco3)c3ccccc23)cc1C | -2.5 | 1.1 | 36.0 | 2.7 | 17.7 | 68.3* | 49.9* | FLuc counter=75.2*
COc1ccc2c3c([nH]c2c1)[C@@H](CO)N(C(=O)C1CCCC1)CC31CN(S(C)(=O)=O)C1 | x | x | x | 10.0 | x | x | x
SMILES | HSP90 refold inh | KKLEB cytotox | Peg3 promoter | LGR2 antag | CF NFkB block | Mdm2-MdmX inh | Mdm2-MdmX conf | others
Cc1ccc(CNC(=O)CSc2nc3n[nH]c(C)c3c(=N)n2-c2cccc(C)c2)cc1 | 0.4 | -6.5 | -2.9 | x | 9.1 | 21.4 | x
Cc1noc(C)c1NC(=O)Nc1ccc2c(c1)C(=O)N([C@@H](C)CO)C[C@H](C)[C@@H](CN(C)CC1CCCCC1)OCCCC[C@H](C)O2 | x | x | x | 0.6 | x | x | x
COc1ccc(NS(=O)(=O)c2cc(OC)ccc2OC)cc1 | x | -3.0 | 2.8 | -0.2 | 1.4 | -1.0 | x
CCOC(=O)c1c(NC(=O)C2COc3ccccc3O2)sc2c1CC(C)(C)NC2(C)C (stereo not drawn) | 7.2 | -2.0 | 39.4 | -3.6 | 5.5 | 83.5* | 52.3* | FLuc counter=61.1*
COc1ccc2c3c(n(C)c2c1)[C@@H](CO)N(Cc1ccccc1F)CC31CN(C(=O)C2CCCC2)C1 | x | x | x | -8.6 | x | x | x
CC(C)(C)NC(=O)c1ccc2c(c1)CCO2 | 0.7 | 7.3 | 3.9 | 0.1 | -2.6 | 1.3 | x
Cc1noc(C)c1NC(=O)Nc1ccc2c(c1)C(=O)N([C@H](C)CO)C[C@H](C)[C@H](CN(C)CC1CC1)O2 | x | x | x | -4.1 | x | x | x
CCc1cc(C(=O)N2CCc3c([nH]c4ccccc34)C2c2ccc(OC)cc2F)no1 (stereo not drawn) | 5.9 | 4.4 | -10.8 | 24.6 | 9.0 | 83.3* | 85.0* | FLuc counter=34.5
O=C(C[C@H]1CC[C@@H](NS(=O)(=O)c2ccc(F)cc2)[C@H](CO)O1)N1CCC(Cc2ccccc2)CC1 | x | x | x | -3.4 | x | x | x
Cc1nc(Nc2nc(-c3ccccc3)cc(=O)[nH]2)nc2ccccc12 | 6.0 | -0.4 | 63.9* | 62.6* | -154.0 | 68.2* | 45.0* | FLuc counter=70.3*
CCCCN(CC)CCCNC(=O)c1cn(CC)c2ccc(S(=O)(=O)N3CCc4ccccc4C3)cc2c1=O | -2.7 | -5.3 | 31.6 | 85.3* | 10.0 | 56.9* | 22.5
CCn1c(=O)cc(SCC(=O)Nc2ccc(Cl)cc2)c2ccccc21 | 0.4 | -2.3 | -3.8 | x | 4.3 | 31.0 | x
Cc1ccc(C)c(CN2C(=O)c3ccccc3S(=O)c3ccc(C(=O)NCCCN4CCCC4)cc32)c1 (stereo not drawn) | 0.9 | 9.0 | 28.2 | -16.6 | 8.0 | 50.8* | 16.4
